ANO1 activ – activates or potentiates the mouse TMEM16A chloride channel | HEK293 TMEM16A/YFP-H148Q/I152L, iodide quench fluorescence; stronger effect = lower value | B-score at 10 µM | 340,000 compounds, 0.3% hits | AID 623877;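 active = fluorescence-ratio B-score plate-corrected deviation score at least 3 library SD below zero, with starting fluorescence score within 5 deviations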;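 note: channel opened by trigger with iodide after compound preincubation; score built on the fluorescence ratio of max minus min over baseline; more negative score means more quench and so TMEM16A activation or potentiation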
ANO1 block – mouse TMEM16A channel inhibition, primary screen | normalized B-score (activity score, 25-100; higher = stronger inhibition) at 10 µM | 310,000 compounds, 1.2% hits | Q8BHY3 | HEK293 TMEM16A/YFP iodide influx fluorescence, ionomycin;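 active = ratio plate-corrected score three or more library SD toward inhibition, starting fluorescence score within five deviations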;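 note: score derived from kinetic fluorescence span divided by baseline fluorescence per well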
CHO-K1 Ca PAM – M1 PAM counterscreen hit in parental CHO-K1 cells; ATP EC20, Fluo-8 calcium fluorescence; 0% at ATP EC20, 100% at ATP max; activation, % at 3 µM; 360,000 compounds, 0.02% hits;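 active = activation above the run cutoff, the mean activation of all test compounds plus 3 SD, cut at about 40% in these data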;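 note: peak over basal fluorescence ratio in a 140 s read after ATP addition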
CHO-K1 Ca antag – counter-screen for M1 antagonists: effect in parental CHO-K1 cells; ATP-induced calcium, Fluo-8 fluorescence; inhibition, % at 3 µM; 360,000 compounds, 0.6% hits;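 active = inhibition above a per-plate cutoff, the plate's mean sample inhibition plus 3 SD, cut at about 24% in these data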;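 note: 0% = DMSO plus EC80 ATP and 100% = DMSO alone without ATP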
NTR1 agonist – activates human neurotensin receptor 1. NTR1-U2OS beta-arrestin-GFP spot imaging, agonist mode. P30989. activation, % at 20 µM. 330,000 compounds, 0.17% hits. AID 493036;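 active = activation at or above 40% of the spot to cytoplasm intensity ratio, with at least 20 cells analyzed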;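 note: 0% = DMSO without peptide and 100% = 100 nM NTR1 peptide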
Target sequence (P30989 whole entry, looked up): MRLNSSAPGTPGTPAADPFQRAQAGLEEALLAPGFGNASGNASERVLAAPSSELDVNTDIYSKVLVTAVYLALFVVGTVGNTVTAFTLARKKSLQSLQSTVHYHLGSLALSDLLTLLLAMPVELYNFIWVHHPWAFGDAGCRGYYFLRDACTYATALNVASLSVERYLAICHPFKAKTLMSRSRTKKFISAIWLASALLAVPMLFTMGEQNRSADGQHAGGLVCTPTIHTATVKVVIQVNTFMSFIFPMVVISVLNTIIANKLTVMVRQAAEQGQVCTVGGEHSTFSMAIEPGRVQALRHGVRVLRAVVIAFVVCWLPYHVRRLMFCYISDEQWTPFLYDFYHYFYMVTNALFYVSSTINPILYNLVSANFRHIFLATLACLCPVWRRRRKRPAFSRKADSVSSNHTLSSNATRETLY
CHO-K1 Ca ag – counter-screen for M1 agonists: effect in parental CHO-K1 cells; Fluo-8 calcium fluorescence; scaled to maximal ATP response, vehicle zero; 360,000 compounds, 0.48% hits; activation, % at 3 µM; AID 602248; in the data active = activation above about 15%;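 note: untransfected CHO-K1 host cells lacking M1 receptor as counterscreen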
* = called active by the depositor; i = inactive; / = no result shown. Rows were chosen to be rich in hits. Some 2.2% of all compounds tested hit in one or more screens of this group.

SMILES	ANO1 activ	ANO1 block	CHO-K1 Ca PAM	CHO-K1 Ca antag	NTR1 agonist	CHO-K1 Ca ag
Cc1ccc(NC(=O)CSc2ncn[nH]2)cc1	i	i	7	11	-1	19*
N#Cc1ccc(NC(=O)Nc2ccc(Cl)cc2)cc1	i	i	8	26*	7	14
CNC(=O)Nc1ccc(S(N)(=O)=O)cc1	i	i	-1	-14	0	1
O=[N+]([O-])c1cc(C(F)(F)F)cc([N+](=O)[O-])c1NCCNC(=S)Nc1ccc(Cl)c(Cl)c1	i	100*	-16	27*	16	13
Cc1nc(N2CCN(C(=O)COc3ccccc3)CC2)c2c(C)c(C)sc2n1	i	100*	9	-5	3	0
N#C/C(=C(/O)c1ccc(F)cc1)c1nc2ccccc2s1	i	25*	7	-10	0	10
CC1CCC(NC(=O)CN2C(=O)C3CC=CCC3C2=O)CC1 (stereo not given)	i	/	-11	-5	-1	-1
CCOc1ccc2c(ccc(/C=C/c3cc(C)c4cccnc4c3O)[n+]2C)c1	i	/	-15	-1	/	-1
CCNC(=O)CN1c2cccc3cccc(c23)S1(=O)=O	i	i	9	-10	2	0
O=C(COC(=O)c1ccc(O)cc1O)Nc1ccc2c(c1)OCCO2	-28*	/	22	-6	2	1
O=C(/C=C/c1cccc(Cl)c1)OCC(=O)c1ccc[nH]1	/	/	8	-2	/	0
CCC(C)Sc1ccc([C@H]2N[C@@](CC(C)C)(C(=O)OC)[C@H]3C(=O)N(CC)C(=O)[C@@H]23)cc1 (stereo not given in full)	-8.4*	i	-8	-6	2	0
C/C(=N\NC(=O)c1cc2ccccc2cc1O)c1cc2ccccc2o1	i	100*	-2	-6	13	1
O=C(Nc1ccc(F)cc1)Nc1ccccc1NS(=O)(=O)c1cccs1	i	i	-9	16	0	13
CC(CCC(C)C(C)(C)C)[C@@H]1CC[C@H]2C3C[C@H](OS(O)(=S)=S)[C@H]4C[C@H](OS(O)(=S)=S)[C@@H](OS(O)(=S)=S)C[C@]4(C)[C@H]3CC[C@]12C (stereo not given in full) (tested in a mixture with another compound)	-11*	/	46*	-21	3	24*
CCOC(=O)[C@]12CCCC=C1N(Cc1cccc3ccccc13)C(=O)[C@H](CC(=O)N1CCC(c3ccccc3)CC1)C2	/	/	-8	0	/	1
CN(C)C(=O)/C(=C/c1ccc(-c2cccc([N+](=O)[O-])c2)o1)NC(=O)c1ccccc1	i	i	-4	4	3	22*
CC1(C(=O)NS(=O)(=O)c2ccccc2Cl)CCN1C(=O)C1(c2ccc(Cl)cc2)CC1 (stereo not given)	/	/	12	-7	/	0
COc1ccc2ccccc2c1/C=N/NC(=S)NCCN1CCOCC1	-29*	i	8	-5	-1	1
NS(=O)(=O)c1ccc(-c2ccc(/C=C3\C(=O)Nc4ccccc43)o2)cc1	/	i	/	/	0	/
C=CCn1c(C)cc(C(=O)CSc2nc3ccccc3c(=O)[nH]2)c1C	i	i	0	5	8	11
O=C(NN=Cc1cc(=O)[nH]c(=O)[nH]1)c1ccncc1	i	/	17	-4	/	3
CCN(CC)c1ccc(/C=C2\C(=O)N(c3nnc(C)c(=O)[nH]3)N=C2C)cc1	-5.7*	i	-1	3	22	3
CS(=O)(=O)N(CCc1ccccc1)CC(=O)Nc1ccc(OCc2ccccc2)cc1	-20*	i	5	-2	3	0
COc1ccc(C(=O)OCC(=O)NCCN2C(=O)CSC2=O)cc1[N+](=O)[O-]	i	/	19	-10	-1	1
O=C(Nc1cccc(Cl)c1Cl)c1csc([C@H]2C[C@H](O)[C@@H](CO)O2)n1	/	/	-7	4	/	5
CC12CCC(C(N)C1=O)C2(C)C (stereo not given)	i	/	-6	5	/	7
Cc1onc(-c2ccccc2)c1NC(=O)Nc1ccc(OC(F)F)cc1	i	i	-6	10	-1	25*
Nc1ccc2nc3n(c(=O)c2c1)CCC3	i	i	-5	26*	-1	0
Nc1[nH]c(C(=O)c2ccccc2)c(-c2cccnc2)c1C(=O)NC1CCCCC1	/	/	23	-16	/	1

Bioassay records (PubChem)
